Screens (PubChem BioAssay)
Hits are enriched below; roughly 1.9% of the tested compounds scored in any of these assays.
APP 5UTR inh – inhibitors of APP translation via 5'UTR reporter, primary screen, APP 5'UTR luciferase, SH-SY5Y cells; 190,000 tested, 0.82% active; AID 1285, 2008; inhibition, % at 2 µM; SH-SY5Y APP 5'UTR-luciferase reporter, luminescence;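 active means inhibition above a set limit, derived from the sample mean plus 3 SD, cut at about 45% in these data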
IEC-6 tox – cytotoxicity in IEC-6 intestinal epithelial cells, primary screen, cytotoxicity control for KLF5 inhibitor project, cell-based, luminescence; IEC-6 cytotoxicity, luminescence viability; inhibition, % at 5 µM; 290,000 tested, 0.78% active; AID 1825, 2009; in the data active means inhibition above about 22%;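 further: 0% = plate median of test compound wells and 100% = cytotoxic reference compound wells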
KLF5 inhibitor – KLF5 expression inhibitors, primary screen, DLD-1 cells, luminescence | 290,000 tested, 0.23% active | inhibition, % at 5 µM | DLD-1 KLF5 promoter-luciferase reporter;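 active means inhibition above a per-plate limit of that plate's mean compound inhibition plus 3 SD, cut at about 60% in these data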;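 further: 0% = DMSO wells and 100% = LY294002 at 200 µM; higher means less KLF5 promoter-driven luciferase light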
BaF3 parental – parental Ba/F3 cell viability inhibition, counter-screen for JAK2V617F inhibitor project, murine pro-B, CellTiter-Glo luminescence | CellTiter-Glo ATP luminescence | inhibition, % at 5.6 µM | 220,000 tested, 1.1% active | AID 1486, 2009;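 active means inhibition above a per-campaign cutoff, the mean inhibition of all tested compounds plus 3 SD, cut at about 27% in these data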;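 further: 0% = DMSO wells and 100% = JAK Inhibitor I control wells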
Ba/F3 V617F tox – reduced viability of JAK2V617F-dependent Ba/F3 cells, primary screen, JAK2V617F inhibitor project, cell-based, Ba/F3 EpoR-JAK2V617F, luminescence; ATP luminescence; inhibition, % at 5.6 µM; 220,000 tested, 1.1% active;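 active means inhibition above the campaign mean plus 3 SD over all tested compounds, cut at about 24% in these data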;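 further: cytokine-independent growth of Ba/F3 cells driven by EpoR plus mutant JAK2; 0% = DMSO-treated cells and 100% = JAK inhibitor I control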
* marks the source's active call; other numbers are inactive results.

Screening CCn1c(CNC(=O)c2cccc(C)c2)nnc1SCC(=O)N1CCOCC1 returned IEC-6 tox -2.8 and KLF5 inhibitor -41.5.
CCn1c(=O)c2cc(S(=O)(=O)NC3CCCCC3)ccc2n(CC)c1=O was read as APP 5UTR inh 2.6, IEC-6 tox 5.1, KLF5 inhibitor -21.8, BaF3 parental 4.0 and Ba/F3 V617F tox -3.5.
Screening COc1cccc2c1Oc1cc([N+](=O)[O-])cc(N(C)C(C)=O)c1C=C2 returned IEC-6 tox 6.6 and KLF5 inhibitor -34.6.
`Cc1ccc(NCC(=O)N/N=C/c2c[nH]c3ccccc23)cc1` gave APP 5UTR inh -2.8, IEC-6 tox 3.7, KLF5 inhibitor -19.8, BaF3 parental 4.2 and Ba/F3 V617F tox -0.3.
Screening Cc1ccc(-n2ncc3c(SCc4ccccn4)ncnc32)c(C)c1 returned APP 5UTR inh -2.0, IEC-6 tox 1.3, KLF5 inhibitor 30.3, BaF3 parental 34.9* and Ba/F3 V617F tox 11.6.
`Oc1cccc(-c2nc3ccccc3s2)c1` gave APP 5UTR inh -116.1, IEC-6 tox -0.8, KLF5 inhibitor -75.9, BaF3 parental 8.7 and Ba/F3 V617F tox 3.8.
For Cc1ccc2c(c1)S/C(=C/c1ccc[n+](C)c1)N2CCO the results were APP 5UTR inh -6.5, IEC-6 tox 0.5, KLF5 inhibitor 5.1, BaF3 parental 70.9* and Ba/F3 V617F tox 88.3*.
`C#CCOc1ccc2ccccc2c1/C=C(/C#N)c1ccc(C(=O)O)cc1` gave IEC-6 tox -10.4 and KLF5 inhibitor 9.1.
`Cc1ccccc1S(=O)(=O)Cc1ccc(C(=O)N2CCN(c3cccc(C)c3C)CC2)o1` gave APP 5UTR inh 20.4, IEC-6 tox 17.5, KLF5 inhibitor 4.7, BaF3 parental 4.2 and Ba/F3 V617F tox 1.3.
`N#Cc1c(-c2ccccc2)nc(-c2ccncc2)[nH]c1=O` gave APP 5UTR inh 68.7*, IEC-6 tox 0.1, KLF5 inhibitor -16.4, BaF3 parental 7.3 and Ba/F3 V617F tox -0.8.
Screening CS(=O)(=O)N(CC(=O)NC1CCCCC1)Cc1ccc(F)cc1 returned APP 5UTR inh -0.8, IEC-6 tox -1.6, KLF5 inhibitor -8.2, BaF3 parental -0.8 and Ba/F3 V617F tox 1.9.
For O=C(COc1ccccc1C(=O)Nc1ccccc1)c1ccc(Br)cc1 the results were APP 5UTR inh -8.9, IEC-6 tox 2.7, KLF5 inhibitor 3.0, BaF3 parental -0.3 and Ba/F3 V617F tox -3.1.
`O=C(Nc1ccc([N+](=O)[O-])cc1)Nc1nc(-c2ccc(Cl)s2)cs1` gave APP 5UTR inh 56.3*, IEC-6 tox -10.5, KLF5 inhibitor 6.4, BaF3 parental 3.7 and Ba/F3 V617F tox -2.5.
For Cn1c(C(=O)N2CCCC(C(=O)N3CCN(C(=O)c4ccco4)CC3)C2)cc2sccc21 (stereo unspecified) the results were APP 5UTR inh 14.1, IEC-6 tox -0.1, KLF5 inhibitor 10.9, BaF3 parental 2.9 and Ba/F3 V617F tox -3.5.
`CC(=O)C1=C(O)C(=O)N(Cc2ccccc2)C1c1ccccc1F` (stereo unspecified) gave APP 5UTR inh -13.9, IEC-6 tox -4.4, KLF5 inhibitor -5.4, BaF3 parental 37.4* and Ba/F3 V617F tox 1.0.
Cc1cc(/C=C2\SC(=Nc3ccccc3)NC2=O)c(C)n1-c1ccc(S(N)(=O)=O)cc1 was read as APP 5UTR inh 52.7*, IEC-6 tox -4.3, KLF5 inhibitor -2.1, BaF3 parental 62.6* and Ba/F3 V617F tox 28.3*.
Screening Cc1nc2cc(C)c(C)cc2s1 returned APP 5UTR inh -9.8, IEC-6 tox -2.6, KLF5 inhibitor -10.1, BaF3 parental 6.1 and Ba/F3 V617F tox 1.5.
CCN(c1ccc(NC(=O)c2ccc(Cl)nc2)cc1)C(C)C was read as APP 5UTR inh 59.6*, IEC-6 tox 68.8*, KLF5 inhibitor 16.9, BaF3 parental 68.6* and Ba/F3 V617F tox 77.4*.
For CCOC(=O)c1ccc2c(c1)n(CCO)c(C)[n+]2CC the results were APP 5UTR inh 7.1, IEC-6 tox -0.9, KLF5 inhibitor -24.4, BaF3 parental 5.6 and Ba/F3 V617F tox 1.0.
O=C(c1ccccc1)c1cc(Cl)ccc1N1C(=O)C=CC1=O was read as APP 5UTR inh 79.8*, IEC-6 tox -2.5, KLF5 inhibitor -24.4, BaF3 parental 10.9 and Ba/F3 V617F tox 5.9.
`Clc1ccc(-c2nnc(-c3ccccc3)o2)cn1` gave IEC-6 tox -5.4 and KLF5 inhibitor -133.8.
`C/C(N)=C(/C#N)C(=O)COC(=O)CNS(=O)(=O)c1ccc2ccccc2c1` gave IEC-6 tox 5.4, KLF5 inhibitor -3.5, BaF3 parental 59.6* and Ba/F3 V617F tox 50.5*.
Screening COc1ccc(Cn2c(-c3ccc(C)cc3)c[n+]3ccccc23)cc1 returned APP 5UTR inh 0.7, IEC-6 tox 9.6, KLF5 inhibitor 7.2, BaF3 parental 70.7* and Ba/F3 V617F tox 90.0*.
`C/C(=N\NC(=O)c1ccc(Cl)c(Cl)c1)c1ccc(Br)s1` gave APP 5UTR inh 51.6*, IEC-6 tox -7.6, KLF5 inhibitor 20.7, BaF3 parental 3.7 and Ba/F3 V617F tox -3.1.
Screening CC(C)(C)n1cnnc1Sc1ncccc1[N+](=O)[O-] returned IEC-6 tox -3.7, KLF5 inhibitor -27.4, BaF3 parental -4.8 and Ba/F3 V617F tox -3.7.
CN(C)c1ccc(CNc2nc3ccccc3s2)cc1 was read as IEC-6 tox -7.4 and KLF5 inhibitor 63.5*.
Cc1ccc(C=Nc2ccccc2C(=O)Nc2ccccc2)cc1 was read as APP 5UTR inh 18.8, IEC-6 tox 0.1, KLF5 inhibitor -27.6, BaF3 parental 6.7 and Ba/F3 V617F tox -0.1.
`C/C(N)=C(/C#N)C(=O)CSc1nnc(COc2ccccc2Cl)o1` gave APP 5UTR inh 6.0, IEC-6 tox 2.0, KLF5 inhibitor -20.2, BaF3 parental 95.5* and Ba/F3 V617F tox 0.3.
Screening CCOC(=O)/C=C(\C)Sc1cc(O)c2ccccc2c1O returned IEC-6 tox 33.7*, KLF5 inhibitor -11.2, BaF3 parental 0.2 and Ba/F3 V617F tox -0.3.
Nc1nc(Nc2ccccc2)nc(N2CCOCC2)c1[N+](=O)[O-] was read as APP 5UTR inh 57.7*, IEC-6 tox -5.6, KLF5 inhibitor -11.4, BaF3 parental 5.3 and Ba/F3 V617F tox -1.5.
Screening COc1ccc2c(c1)c1ccc3c(c1n2C)C(=O)C=CC3=O returned IEC-6 tox 6.0, KLF5 inhibitor -40.7, BaF3 parental 34.8* and Ba/F3 V617F tox 57.6*.
`CC1Cc2ccccc2N1C1=CC(=O)CCC1` (stereo unspecified) gave APP 5UTR inh -35.8, IEC-6 tox 3.3, KLF5 inhibitor -14.5, BaF3 parental 65.8* and Ba/F3 V617F tox 54.1*.
`CCN(C(=O)c1ccc(C(C)(C)C)cc1)c1nnc(Cn2nnc3ccccc32)s1` gave APP 5UTR inh 13.2, IEC-6 tox 8.8, KLF5 inhibitor -27.6, BaF3 parental 54.6* and Ba/F3 V617F tox 27.3*.
